Source: PubChem BioAssay (NCI)
This is part of a sample that, as a whole, favours compounds with a hit. Of some 83,000 tested, about 20% had one in any assay.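 In brief: 96-well plates, 48 h treatment, single concentration, percent growth endpoint.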 The source made the active and inactive calls. The calls were made as follows: active = growth percent below 10; inactive = the rest.

Legend:
Assay in all cases: NCI-60 one-dose screen, 48 h (100 = growth as untreated, 0 = no growth, -100 = all killed)
Settings in all cases: 10 µM unless noted
NCI-H23 lung = tested on: NCI-H23 lung
NCI-H226 lung = tested on: NCI-H226 lung
NCI-H322M lung = tested on: NCI-H322M lung
HOP-62 NSCLC = tested on: HOP-62 NSCLC
NCI-H460 lung = tested on: NCI-H460 lung
HOP-92 NSCLC = tested on: HOP-92 NSCLC
NCI-H522 lung = tested on: NCI-H522 lung
A549/ATCC NSCLC = tested on: A549/ATCC NSCLC
786-0 renal = tested on: 786-0 renal
COLO 205 colon = tested on: COLO 205 colon

Measured: growth

C#C[C@@]1(O)[C@@H](CO)O[C@@H](n2cc(F)c3c(N)ncnc32)[C@@H]1O
active: NCI-H23 lung -30.5% | NCI-H226 lung -62.3% | NCI-H322M lung -2.54% | NCI-H460 lung 0.623% | HOP-92 NSCLC -15% | NCI-H522 lung -1.45% | A549/ATCC NSCLC -37.9% | 786-0 renal -29.5% | COLO 205 colon -43.4%
inactive: HOP-62 NSCLC 17.5%

COC(=O)c1cc2c3c(cc(O)c2[nH]1)N(C(=O)C1Cc2cc(OC)c(OC)c(OC)c2N1)CC3CCl (stereo not given)
active: NCI-H23 lung -48.7% | NCI-H226 lung -35.1% | NCI-H322M lung -16.2% | HOP-62 NSCLC -54.7% | NCI-H460 lung -17.9% | HOP-92 NSCLC -35.9% | NCI-H522 lung -60.6% | A549/ATCC NSCLC -21% | 786-0 renal -47.6% | COLO 205 colon -70.4%

[2H]c1cc2c(c([2H])c1F)/C(=C/c1[nH]c(C)c(C(=O)NCCN(CC)CC)c1C)C(=O)N2
inactive: NCI-H23 lung 43.5% | NCI-H226 lung 40.5% | NCI-H322M lung 47.7% | HOP-62 NSCLC 28.9% | NCI-H460 lung 47.5% | HOP-92 NSCLC 26.6% | NCI-H522 lung 62.4% | A549/ATCC NSCLC 56.5% | 786-0 renal 32.5% | COLO 205 colon 38.3%

Cc1c(C(=O)Nc2nc3ccccc3[nH]2)cnn1-c1ccccn1
inactive: NCI-H23 lung 101% | NCI-H226 lung 104% | NCI-H322M lung 111% | HOP-62 NSCLC 107% | NCI-H460 lung 103% | HOP-92 NSCLC 135% | NCI-H522 lung 76.2% | A549/ATCC NSCLC 86.3% | 786-0 renal 107% | COLO 205 colon 126%

C#Cc1cccc(Nc2ncnc3ccc(NC(=O)c4ccccc4)cc23)c1
inactive: NCI-H23 lung 86.9% | NCI-H226 lung 85.9% | NCI-H322M lung 21.7% | HOP-62 NSCLC 102% | NCI-H460 lung 76.8% | HOP-92 NSCLC 65% | NCI-H522 lung 53.5% | A549/ATCC NSCLC 70.9% | 786-0 renal 76.7% | COLO 205 colon 99.7%

COc1cc(NC(=O)c2cc(O)c(C/C=C(\C)CCC=C(C)C)c(O)c2)cc2c1O[C@]1(C)CC[C@@H](O)C(C)(C)[C@H]1C2
active: HOP-92 NSCLC -9.24% | 786-0 renal -19% | COLO 205 colon -22.3%
inactive: NCI-H23 lung 25.1% | NCI-H226 lung 38% | NCI-H322M lung 41.5% | HOP-62 NSCLC 12.1% | NCI-H460 lung 11.4% | NCI-H522 lung 12.8% | A549/ATCC NSCLC 14.5%

CCOC(=O)CC[C@H](NC(=O)c1ccc(NC)c2ccccc12)C(=O)OCC
inactive: NCI-H23 lung 105% | NCI-H226 lung 100% | NCI-H322M lung 106% | HOP-62 NSCLC 93.6% | NCI-H460 lung 101% | HOP-92 NSCLC 92.3% | NCI-H522 lung 91.2% | A549/ATCC NSCLC 89.9% | 786-0 renal 102% | COLO 205 colon 106%

O=C(Nc1nccs1)c1noc2ccccc12
inactive: NCI-H23 lung 91.9% | NCI-H226 lung 92.7% | NCI-H322M lung 92% | HOP-62 NSCLC 86.8% | NCI-H460 lung 96.6% | HOP-92 NSCLC 76.2% | NCI-H522 lung 86.6% | A549/ATCC NSCLC 95.7% | 786-0 renal 95.7% | COLO 205 colon 104%

CN(C)C(CNc1oc(-c2cccc3ccccc23)nc1C#N)c1ccco1 (stereo not given)
inactive: NCI-H23 lung 97.1% | NCI-H226 lung 101% | NCI-H322M lung 99.9% | HOP-62 NSCLC 94.9% | NCI-H460 lung 101% | HOP-92 NSCLC 94% | NCI-H522 lung 86.9% | A549/ATCC NSCLC 91.6% | 786-0 renal 90.1% | COLO 205 colon 93.1%

COc1ccc2[nH]c(-c3ccccc3)c(C=C(C#N)C#N)c2c1
inactive: NCI-H23 lung 23.4% | NCI-H226 lung 55.1% | NCI-H322M lung 59.1% | HOP-62 NSCLC 37.4% | NCI-H460 lung 15.3% | A549/ATCC NSCLC 37% | 786-0 renal 33.9% | COLO 205 colon 38.2%
active: HOP-92 NSCLC -7.8% | NCI-H522 lung -18.4%

COc1cc2nc3c(=O)n(-c4ccc(C#N)cc4)cnn3c(=O)c2cc1OC
inactive: NCI-H23 lung 98.3% | NCI-H226 lung 95.1% | NCI-H322M lung 93.3% | HOP-62 NSCLC 102% | NCI-H460 lung 104% | HOP-92 NSCLC 103% | NCI-H522 lung 82.1% | A549/ATCC NSCLC 106% | 786-0 renal 103% | COLO 205 colon 94.3%

Nc1c(C(=O)Nc2ccccn2)sc2nc3c(cc12)C(=O)CCC3
active: NCI-H460 lung 6.33% | COLO 205 colon 7.57%
inactive: NCI-H23 lung 46.1% | NCI-H226 lung 74.7% | NCI-H322M lung 43.6% | HOP-62 NSCLC 40.6% | HOP-92 NSCLC 87.3% | NCI-H522 lung 12% | A549/ATCC NSCLC 18% | 786-0 renal 35.4%

C#CCN(CCCOc1ccc(Cl)cc1Cl)CCCSC(=O)CCCCCN1/C(=C\C=C2/CCCC(/C=C/C3=[N+](CCCCCC(=O)[O-])c4ccccc4C3(C)C)=C2Cl)C(C)(C)c2ccccc21
inactive: NCI-H23 lung 45.3% | NCI-H322M lung 83.7% | HOP-62 NSCLC 30.7% | NCI-H460 lung 11.8% | HOP-92 NSCLC 13.7% | A549/ATCC NSCLC 66% | 786-0 renal 25.4% | COLO 205 colon 32.8%
active: NCI-H226 lung -10.9% | NCI-H522 lung -10.3%
